Pf apPOL block: Pf-apPOL inhibitors, biochemical, fluorescence; Plasmodium falciparum apicoplast DNA polymerase (apPOL); Recombinant Pf-apPOL, molecular beacon fluorescence, 1.5 h; inhibition, % at 10 µM; hit rate 0.25% among 210,000
mHTT-CaM PPI inh: mutant huntingtin-calmodulin interaction inhibitors – biochemical, AlphaScreen, primary screen. P42858. AlphaScreen His-mHTT/GST-CaM binding, luminescence. inhibition, % at 15 µM. hit rate 3.6% among 190,000;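 note: 0% = both proteins with DMSO and 100% = one protein alone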
* marks the source's active call; other numbers are inactive results; i = inactive; x = not tested or not shown; ! = a repeat was not active. The entries come from a sample that favours hits as a whole. Cut-off read from the data, not from the text of the source: active = inhibition above about 50%; inactive = the rest.

SMILES | Pf apPOL block | mHTT-CaM PPI inh
Cc1ccc(C(=O)NN(C)C)o1 | x | -2.9
O=c1c(NCc2cc(F)ccc2F)nc2ccncc2n1Cc1ccccc1 | 1.7 | 0.3
O=C(Nc1ccc(I)cc1Cl)c1ncn[nH]1 | -6.5 | 96.1*
Cc1ccc(-c2nnc(C)c(N3CCC(C)CC3)n2)cc1 | -0.2 | 82.2*
O=C(NCCc1ccoc1)C1CC=CCC1 (stereo not given) | -6.5 | 1.7
CCCCOc1ccc(C(=O)Nc2ccc(NC(=O)CCC)cc2)cc1 | 98.6* | -0.5
CCC(=O)N1CCCC1c1nc2cc(-c3cccc(F)c3)ccc2o1 (stereo not given) | -3.6 | 41.1
CC1CCCC(Nc2ccc(N3C(=O)CCC3=O)cc2[N+](=O)[O-])C1C (stereo not given) | -15.7 | 42.0
[N-]=[N+]=N[C@@H](CCN1CC[C@H](NC(=O)OCc2ccccc2)CCC1=O)c1ccccc1 | -0.2 | 14.9
COc1cc(C=O)cc(I)c1OC(C)C | -8.0 | -5.4
COc1cc2c(cc1/C=C1\NC(=O)N(Cc3ccc(F)cc3)C1=O)OCO2 | -8.6 | -4.0
c1ccc(-c2nc(-c3ccccn3)nc(-c3ccccn3)n2)nc1 | x | 19.2
C[C@@H]1CC=C[C@H]2[C@H]1C(=O)N(Cc1ccccc1)[C@H]2c1ccoc1 | 0.7 | 14.6
N#CCSc1nc2ccccc2c2nc(-c3ccccc3)nn12 | -1.7 | -1.0
CCCOc1nccnc1NC1CCN(C(=O)c2ccco2)CC1 | -6.2 | -0.8
CCOC(=O)CNC(=O)N1CCCC1c1ccccc1C (stereo not given) | -2.6 | 0.5
Cc1nc2c(C(=O)NC3CCCCC3)cnn2c(C)c1Cc1cccc(Cl)c1 | 12.4 | 61.0*
O=C1CC(c2ccco2)Sc2nc(-c3ccc(F)cc3)nn21 (stereo not given) | -8.2 | 100.0*
CN(C)CC(O)Cn1c2ccc(Cl)cc2c2cc(Cl)ccc21 (stereo not given) | 26.1 | 60.1*
O=C(NCC1CCCO1)c1cc2n(n1)C(C(F)(F)F)CC(c1ccco1)N2 (stereo not given) | -1.9 | -4.0
COc1ccc(N2CC(c3nnc(NC(=O)c4ccc(Cl)cc4)o3)CC2=O)cc1 (stereo not given) | -4.8 | -2.0
O=C(Nc1nnc(-c2ccsc2)o1)c1ccccn1 | -180.7 | 100.1*
COc1ccc(CCNC(=O)Nc2cc(F)c(F)cc2Cl)cc1OC | -4.1 | -0.4
COc1cccc(-c2cc(C(N)=O)n(C)n2)c1 | -10.9 | -14.7
Cc1cc(C2CCCN2C(=O)c2ccco2)on1 (stereo not given) | 4.1 | -0.7
SMILES | Pf apPOL block | mHTT-CaM PPI inh
O=C(NC1CCCCC1)c1nn2c(c1Cl)NC(c1cccs1)CC2C(F)(F)F (stereo not given) | -41.9 | 17.0
NS(=O)(=O)c1ccc(C(=O)Nc2ccc(Nc3ccc(-n4cccn4)nn3)cc2)cc1 | -7.6 | 95.3*
Cc1ccccc1S(=O)(=O)N1CCC(c2nc(C(=O)N3CCOCC3)c(C)o2)CC1 | -3.6 | 4.3
CCc1ccc(-c2csc(Nc3cc(OC)c(Cl)cc3OC)n2)cc1 | 2.9 | 12.1
Cn1c(=O)c2c(ncn2CC(=O)N/N=C/c2ccco2)n(C)c1=O | x | i
O=C(Cn1nnc(-c2ccccc2)n1)Nc1cccc([N+](=O)[O-])c1 | -3.4 | 7.0
CC(NC(=O)C1CCN(c2ccc(Cl)cc2F)C1=O)c1ccccc1 (stereo not given) | -4.2 | -4.9
COc1ccc(C2Nc3c(cccc3C(F)(F)F)C3C=CCC32)cc1[N+](=O)[O-] (stereo not given) | -8.6 | 38.0
O=C(Nc1ccc(C(F)(F)F)cc1[N+](=O)[O-])O[C@H]1[C@H](Cc2ccccc2)NS(=O)(=O)[C@H]2C[C@@H]3C=C[C@]12O3 | -4.6 | 65.0*
Nc1nc2n(n1)C(c1ccc(Cl)cc1)CC(c1ccccc1)N2 (stereo not given) | -7.3 | 7.6
Cc1nc2c(C(=O)NC3CCCCC3)cnn2c(C)c1Cc1ccccc1Cl | -2.5 | 2.0
COc1ccc(Nc2nc(-c3ccc(C)c(C)c3)cs2)cc1 | 4.3 | 31.3
CNCC(O)Cn1c2ccccc2c2ccccc21 (stereo not given) | 4.0 | 13.4
CCOc1ccccc1CN1CCc2nc(N3CCN(c4ncccn4)CC3)ncc2C1 | -4.2 | 100.2*
CCN(C)c1ccc(/C=C2/C(=O)N(c3ccc(Cl)cc3)N=C2C)cc1 | 0.4 | 70.0*
COC(=O)[C@@H]1N2C(=O)[C@@H](NC(=O)C(C)Oc3ccccc3)[C@H]2SC1(C)C (stereo not given in full) | -6.7 | 66.4*
CC(C)C1C(=O)N(Cc2cn(CC3CCCCC3)nn2)CCS(=O)(=O)N1Cc1ccc(-c2ccncc2)cc1 (stereo not given) | -2.2 | 54.0*
O=C(c1ccc([N+](=O)[O-])o1)N1CCN(S(=O)(=O)C2CC2)CC1 | -4.8 | -11.9
Cc1cccc(C(=O)N2CCC(=O)N([C@H](COCc3ccccc3)Cc3ccccc3)CC2)c1 | -6.2 | 64.6*!
O=C(C1Cc2cc(C(F)(F)F)ccc2N2CCSCC12)N1CCOCC1 (stereo not given) | -5.2 | 83.1*
COc1cc(/C=C2\SC(NC(C)=O)=NC2=O)cc(Br)c1OCc1ccccc1 | 1.1 | 10.0
CCCc1cc(=O)[nH]c2nnc(SCC(=O)Nc3ccccc3C(=O)OCC)n12 | -4.3 | -11.0
CCN(CC)c1ccc(CNc2ccc3c(c2)ncn3CC)cc1 | -1.9 | 94.0*
COc1cc(/C=C2/SC(c3ccc(C)cc3)=NC2=O)ccc1O | 0.7 | 53.0*
COc1ccc(SC[C@H](Cc2ccccc2)N2CCN(CC(C)C)CCC2=O)cc1 | -5.4 | -30.1
SMILES | Pf apPOL block | mHTT-CaM PPI inh
CC(C)(C)CC(C)(C)N=C1Nc2ccc(Cl)cc2NC12C[C@H]1CCC(=O)N3CC[C@@H](C2)[C@@H]13 (stereo not given in full) | -3.0 | 94.9*
Cc1ccc(NC(=O)CS(=O)(=O)c2cccc3nsnc23)c(C)c1 | -11.3 | 5.0
CCCc1oc2cc(OCC(=O)OC)c(CC)cc2c(=O)c1-c1ccc2c(c1)OCCCO2 | -0.8 | -1.1
O=[N+]([O-])c1ccccc1CN1CCCCCCC1 | -2.8 | -1.0
Cc1nc(C)c(-c2ccc(=O)n(CCNC(=O)Cn3cnc4ccccc43)n2)s1 | -1.7 | -12.4
O=C1c2ccccc2C(=O)c2c(O)c(O)cc(O)c21 | -0.7 | 75.0*
CSc1ccccc1C(=O)Nc1nnc(-c2ccc3c(c2)CCCC3)o1 | -16.3 | 32.8
N=C1NC(=O)/C(=C\c2cccc(C(F)(F)F)c2)S1 | 0.6 | 2.0
Cc1ccnc(Nc2nc(-c3sc(N)nc3C)cs2)c1 | -5.4 | 65.5*
O=C(CCC1CCN(c2cc(NC3CC3)ncn2)CC1)NCc1cccs1 | -3.8 | 3.8
COc1ccccc1Oc1ncnc(-c2ccc(F)c(C)c2)c1N | -0.8 | -11.6
C=CCN1C(=O)/C(=C2/SC(N3CCCCC3)=NC2=O)c2cc(Br)ccc21 | -4.5 | 52.0*
COc1cccc(NC(=O)N2CCN(c3ccc(Nc4cc(C)ccn4)nn3)CC2)c1 | -7.0 | 99.0*
O=C(Nc1ccccc1)C1CC(=O)N(CCc2c[nH]c3ccc(Cl)cc23)C1 (stereo not given) | 3.1 | 32.8
CC1C(=O)C(C)C(c2ccc(N(C)C)cc2)NC1c1ccc(N(C)C)cc1 (stereo not given) | -80.6 | 77.0*
CC1CC(C)CN(C(=O)c2ccc(Cl)cc2[N+](=O)[O-])C1 (stereo not given) | 1.6 | 0.0
O=[N+]([O-])c1ccc(-c2csc(Nc3ccc(Oc4ccccc4)cc3)n2)cc1 | -1.5 | 59.8*
CCC(C)NC(=O)CSc1nc2n[nH]c(C)c2c(=N)n1-c1ccc(C)cc1 (stereo not given) | 2.1 | 54.0*
O=C(CSc1ccc(-c2ccccn2)nn1)c1ccc([N+](=O)[O-])cc1 | 2.4 | 99.6*
CNC(=S)Nc1ccccc1 | 6.8 | x
CCc1ccccc1NC(=O)C1CC(=O)N(CCc2c[nH]c3ccc(Cl)cc23)C1 (stereo not given) | -2.9 | 87.7*

High-throughput results deposited in PubChem by University of Kansas High Throughput Screening Laboratory.
